NS1 inh = inhibitors of influenza NS1 protein function. Potency, µM (highest dose often 46.1 µM). 0.4% of 270,000 active. AID 2326; note: actives are rising curves; nearly all actives have a fitted effect of over 50% in size
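S. cerevisiae expressing influenza A NS1, grown in glucose, washed, then diluted 1:100 into pH 6.0 -URA galactose medium with 23 nl compound. Growth recovery read as OD600; NS1-free strain serves as control.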
Pf growth 48h = inhibits P. falciparum growth in the first generation, 48 h; P. falciparum luciferase growth in erythrocytes, 48 h; Potency, µM (titrated, usually from 28.7 µM), hits mostly inhibitors; 5.9% of 310,000 active; AID 504832; active = well fitted inhibition curve with a large enough effect; inconclusive = small, poorly fitted or top-dose-only effect, or another doubt; inactive = no such curve, though single readings can be large or run the other way
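Luminescence readout; reporter = integrated firefly luciferase in P. falciparum. RBC culture at 2% hematocrit, 0.1% parasitemia final, 37 C/5% CO2; decreased signal taken as growth inhibition.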
Shiga toxin inh = blocks Shiga toxin action in Vero cells; 9.2% of 290,000 active; inhibition, % at 38.7 µM; Vero cells, Shiga toxin protein synthesis inhibition reporter; in the data active = inhibition mostly above about 28%, no sharp cut-off; inactive = mostly below about 43%
Pf growth 96h = P. falciparum growth inhibition at 96 hours | Potency, µM (top dose mostly 28.7 µM), most hits filed as inhibitors | 6.9% of 320,000 active | P. falciparum luciferase reporter growth, 96 h | AID 504834; active = well fitted inhibition curve with a large enough effect; inconclusive = small, poorly fitted or top-dose-only effect, or another doubt; inactive = no such curve, though single readings can be large or run the other way
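96 h incubation, 37 C, 5% CO2, of luciferase-reporter P. falciparum-infected RBCs (2% hematocrit, 0.05% parasitemia final) with test compounds; endpoint luminescence.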
SARS PLpro yeast = inhibitors of SARS-CoV papain-like protease in yeast; S. cerevisiae expressing SARS-CoV PLpro, growth rescue; Potency, µM (highest dose often 32.9 µM), hits mostly activators; 0.19% of 330,000 active; note: nearly all actives have a fitted effect of over 55% in size
Cycloheximide cs = counter-screen for Shiga toxin inhibitors: cycloheximide protein synthesis inhibition; max response, %; cell reporter, cycloheximide protein synthesis inhibition counterscreen; 12% of 300,000 active; in the data active = max response mostly above about 13%, no sharp cut-off; inactive = mostly below about 14%; note: read at 38.3 µM for the half of the compounds with a filed dose
Each line names hits and unclear results; the compound was inactive in the other large screens. The list is not random: actives were taken first. Their share in the collection is about 21%. Unless noted, calls come from the whole dose curve.

Cn1c(SCC(=O)NC2CCCC2)nc2cccnc21	none
c1cc2c(cc1-c1csc(NNC3=NCCCCC3)n1)OCCO2	Pf growth 48h inconclusive, Shiga toxin inh 55.1, Pf growth 96h inconclusive, Cycloheximide cs 37.2 (no result: NS1 inh)
Cc1cccc(CCNC(=O)CC2C(=O)NCCN2Cc2ccccc2C)n1 (centres undefined)	Pf growth 96h 12µM
Cc1c(C)c2c(OCC(=O)N3CCC(O)CC3)cc3c(c2oc1=O)CCC(C)(C)O3	Pf growth 48h 13µM, Pf growth 96h 7.4µM
N#Cc1ccc(CN2CCN(C(=O)CC(NC(=O)c3ccccc3)c3ccccc3)CC2)cc1 (centres undefined)	none
Cc1cc(C)c(OCC(=O)Nc2ccccc2N2CCCCC2)c(C)c1	Pf growth 48h inconclusive, Pf growth 96h inconclusive (no result: NS1 inh, Shiga toxin inh, Cycloheximide cs)
O=C(COc1ccccc1)N/N=C/c1ccc([N+](=O)[O-])o1	Pf growth 48h 8.28µM, Pf growth 96h 10.4µM, Cycloheximide cs 10.9
Cc1cccc(OCC(=O)Nc2nc3ccc([N+](=O)[O-])cc3s2)c1	none
COCCNC(=O)COc1ccc(C)cc1C(=O)c1cc(C#N)c(=O)n(C2CC2)c1	none (no result: NS1 inh)
N#CCCN(Cc1ccccc1)C(=O)c1cccs1	Pf growth 48h inconclusive
Cc1nn2c(=O)cc(CSc3nc4ccccc4[nH]3)nc2s1	NS1 inh inconclusive, Cycloheximide cs 22 (no result: Pf growth 48h)
N#CN(Cc1ccccc1)Cc1ccccc1	none
Fc1ccc2[nH]c3c(NCCN4CCOCC4)ncnc3c2c1	Pf growth 48h 3.3µM, Pf growth 96h 4.1µM
O=C(/C=C/c1ccc(Br)cc1)NCc1cccs1	Shiga toxin inh 112, Cycloheximide cs 50
CC1CCc2c(sc(/N=C/c3ccco3)c2C(N)=O)C1 (centres undefined)	Shiga toxin inh 74, Cycloheximide cs 38
Cc1ccc(C(=O)N/C(=C\c2ccco2)C(=O)NCCCn2ccnc2)cc1	Pf growth 96h 9.3µM
CCCCN1C(=N)N([C@@H](CCC)CN2CCC[C@H]2CN2C(N)=NC[C@H]2C(C)C)C[C@H]1[C@H](C)CC	none (no result: NS1 inh, Pf growth 48h, Shiga toxin inh, Pf growth 96h, Cycloheximide cs)
O=[N+]([O-])c1ccccc1/C=C/CN1CCCCC1	none
O=C(Nc1ccccc1)C(=O)c1c[nH]c2ccccc12	Shiga toxin inh 67, Cycloheximide cs 31
CCc1ccc(C(=O)Nc2nc3ccccc3[nH]2)cc1	none
COc1ccc(Cc2nnc(N/N=C(\C)c3ccccc3)[nH]c2=O)cc1OC	Pf growth 48h inconclusive, Pf growth 96h inconclusive
CNCc1ccc(OCc2ccccc2)c(OC)c1	Cycloheximide cs 28.5
CCC1(C)NC(=O)N(/N=C/c2ccc(C)s2)C1=O (centres undefined)	Shiga toxin inh 47, Cycloheximide cs 46
O=C(Nc1cccc(S(=O)(=O)N2CCCCC2)c1)c1cc(=O)[nH]c2ccccc12	none (no result: NS1 inh, Pf growth 48h, Shiga toxin inh, Pf growth 96h, Cycloheximide cs)
CC1CCC/C(=C(\C#N)c2nc(-c3cc4ccccc4oc3=O)cs2)C1 (centres undefined)	Shiga toxin inh 89.0, Pf growth 96h 6.57µM, Cycloheximide cs 51.0
Cc1ccc(S(=O)(=O)NC(CC(=O)NCC2CCCO2)c2ccccc2)cc1 (centres undefined)	none
Cc1ccc(Cl)cc1NC(=O)Cn1c(C)csc1=O	none (no result: NS1 inh, Shiga toxin inh, Cycloheximide cs)
O=C(Nc1ncc(Cc2ccccc2)s1)C1COc2ccccc2O1 (centres undefined)	Shiga toxin inh 126, Cycloheximide cs 43
C#CCOCCOCCOCCNc1nc(N2CCN(C(=O)[C@H]([C@@H](C)CC)n3cc([C@@H](N)Cc4ccc(O)cc4)nn3)CC2)nc(N2CCN(C(=O)[C@H]([C@@H](C)CC)n3cc([C@@H](N)CC(C)C)nn3)CC2)n1	Pf growth 48h 1.85µM, Pf growth 96h 1.47µM
CC(=O)c1cccc(OCC(=O)Nc2cc(Cl)ccc2-n2cncn2)c1	none (no result: NS1 inh, Shiga toxin inh, Cycloheximide cs)
O=C(Nc1cccc(-c2nnc(-c3ccco3)o2)c1)C(c1ccccc1)c1ccccc1	Pf growth 96h 5.22µM (no result: Pf growth 48h)
COc1ccc2c(c1)-c1nc(/N=C/c3c(O)ccc4ccccc34)sc1CC2	Pf growth 96h 4.7µM
Cc1cc(CNC(=O)CCc2nnc(CCCc3ccccc3)o2)nn1C	Shiga toxin inh 33, Pf growth 96h inconclusive, Cycloheximide cs 37
CC1C/C(=C/c2cccs2)C(=O)/C(=C/c2cccs2)C1 (centres undefined)	none
O=C(O)c1ccc(N/N=C/c2cc3c(cc2[N+](=O)[O-])OCO3)cc1	Shiga toxin inh 42.2 (no result: NS1 inh)
COc1ccc(S(=O)(=O)N(CC(=O)NC2CC3CCC2C3)c2ccccc2OC)cc1 (centres undefined)	Pf growth 48h inconclusive
COc1ccc(COc2cccnc2N)cc1	Shiga toxin inh 56, Cycloheximide cs 35
Cc1cccc(NC(=O)CC2CCC2)c1	Cycloheximide cs 20 (no result: Pf growth 96h)
O=C(CNc1ccc(Oc2ccccc2)cc1)N1CCOCC1	Shiga toxin inh 36, Cycloheximide cs 12

Screening data as filed in PubChem.
